High-throughput results as filed in PubChem.
TSHR antagonist: blocks TSH signaling through the human TSH receptor; P16473; TSHR-expressing cells, TSH-stimulated cAMP HTRF, 2 h; stronger effect = lower value; activity change, negative = inhibition, % at 11.5 µM; actives 0.2% (n = 330,000); AID 504810;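 active = activity change below a set negative limit, meaning inhibition stronger than a set level, cut at about -70% in these data; inconclusive = activity change between two set negative limits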; note: % is set by controls: 0 for no effect and ±100 for the full control effect
Target sequence (P16473 whole entry, looked up): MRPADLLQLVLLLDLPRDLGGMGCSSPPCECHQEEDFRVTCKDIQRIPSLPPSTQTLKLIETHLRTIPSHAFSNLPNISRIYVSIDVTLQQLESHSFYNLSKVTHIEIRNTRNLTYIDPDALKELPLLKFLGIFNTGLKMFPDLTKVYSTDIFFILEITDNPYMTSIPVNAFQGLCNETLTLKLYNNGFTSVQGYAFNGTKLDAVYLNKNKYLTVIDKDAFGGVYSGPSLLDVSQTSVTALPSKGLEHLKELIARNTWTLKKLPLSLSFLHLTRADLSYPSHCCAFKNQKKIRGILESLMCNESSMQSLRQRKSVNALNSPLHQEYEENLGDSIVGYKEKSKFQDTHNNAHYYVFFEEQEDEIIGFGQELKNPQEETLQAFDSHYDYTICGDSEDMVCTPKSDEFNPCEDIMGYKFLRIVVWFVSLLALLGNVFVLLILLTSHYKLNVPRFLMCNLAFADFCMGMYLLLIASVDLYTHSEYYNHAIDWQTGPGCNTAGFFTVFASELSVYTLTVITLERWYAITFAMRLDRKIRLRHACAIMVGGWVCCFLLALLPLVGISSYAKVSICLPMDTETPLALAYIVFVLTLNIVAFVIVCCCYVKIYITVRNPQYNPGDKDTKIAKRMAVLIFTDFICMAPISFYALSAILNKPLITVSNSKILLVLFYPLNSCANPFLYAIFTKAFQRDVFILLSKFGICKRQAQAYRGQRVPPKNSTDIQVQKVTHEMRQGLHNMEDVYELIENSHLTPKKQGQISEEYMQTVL
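TSHR-expressing cells were treated with compounds, then stimulated with TSH at EC80 (4nM final) for 2 hours at 37 deg C. Cellular cAMP was measured by HTRF competition between lysate cAMP and cAMP-d2 for a cryptate-labelled anti-cAMP antibody.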
uPA surface inh: blocks generation of uPA at the cell surface | Potency, µM (titrated, usually from 38.3 µM), for inactives: at the top dose activity change, negative = inhibition, usual class: inhibitors | cell surface uPA generation assay, qHTS | actives 0.31% (n = 330,000); active = well fitted inhibition curve with a large enough effect; inconclusive = small, poorly fitted or top-dose-only effect; inactive = no such curve, though single readings can be large or run the other way; tested in mouse RAW 264.7 cells; note: potency is the fitted concentration of half-maximal effect; % is set by controls: 0 for no effect and ±100 for the full control effect; nearly all actives have a fitted effect of over 55% in size
PLK1 PBD inh: inhibitors of human PLK1 polo-box domain binding; P53350; Plk1 PBD binding of FITC phosphopeptide, fluorescence polarization; Potency, µM, inactives show max response, negative = inhibition, most hits filed as inhibitors; actives 2.8% (n = 360,000); AID 720504; note: potency is the fitted concentration of half-maximal effect; series mostly up to about 57 µM; % is set by controls: 0 for no effect and ±100 for the full control effect; nearly all actives have a fitted effect of over 65% in size
TSG101-PTAP inh: blocks PTAP/TSG101 interaction to inhibit HIV-1 budding | Fluorescence polarization, FITC-PTAP peptide / Tsg101 binding | AID 493005 | Potency, µM (top dose mostly 115 µM), inactives show at the top dose activity change, negative = inhibition, hits mostly inhibitors | Q99816 | 340,000 tested, under 10 active; active = well fitted inhibition curve with a large enough effect in the main read-out, with a control signal flat, not every such curve was filed as active; inconclusive = small, poorly fitted or top-dose-only effect, or effect the other way, or a change in a side signal; inactive = no such curve, though single readings can be large or run the other way; note: potency is the fitted concentration of half-maximal effect; % of control where 0% means no effect
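Fluorescence anisotropy tracks displacement of a FITC-tagged PTAP peptide (50 nM) from the Tsg101 binding domain (10 uM), following a 20 min room-temperature incubation at pH 7.5.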
VDR inh: inhibitors of human vitamin D receptor | P11473 | VDR-SRC2-3 peptide fluorescence polarization, 2 h | Potency, µM, without a hit: max response, negative = inhibition, usual class: inhibitors | actives 0.93% (n = 400,000); note: potency is the fitted concentration of half-maximal effect; % is set by controls: 0 for no effect and ±100 for the full control effect
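Fluorescence polarization assay of small-molecule disruption of VDR binding to coregulator peptide SRC2-3. Compounds and controls pin-transferred, then read after 2 h incubation at ambient room temperature.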
Active calls of the source: *; ? = inconclusive; . = no result shown; ! = not confirmed by another sample. The list is not random: actives were taken first. Their share in the collection is about 3.1%. Unless noted, calls come from the whole dose curve; as a rule, active = well fitted curve in the direction sought with a large enough effect; inconclusive = small, poorly fitted or top-dose-only effect, or another doubt; inactive = no such curve, though single readings can be large; an effect the other way counts as inactive or inconclusive.

SMILES	TSHR antagonist	uPA surface inh	PLK1 PBD inh	TSG101-PTAP inh	VDR inh
CCOC(=O)c1cnc2c(OC)cccc2c1N1CCN(c2ccccc2OC)CC1	11	-2%	-2%	0%	8%
Cc1ccccc1CS(=O)(=O)CCC(=O)NCCCN1CCN(c2ccccc2F)CC1	16	4%	-2%	-1%	12%
O=C(CSc1nnnn1-c1cccc2c1CCCC2)N1CCOCC1	24	8%	-2%	-17%	-5%
CCOC(=O)C1CCN(C(c2cccc(F)c2)c2c(O)cc(C)n(Cc3ccco3)c2=O)CC1 (centres undefined)	.	.	.	.	20%
Cc1ccc(-n2cccc2/C=C2/C(=N)N3C(=NC2=O)SN=C3S(C)(=O)=O)cc1	-15	1%	?	0%	-29%
C=CCNc1nc2c3ccccc3n(C(C)=O)c2s1	4	-6%	27µM*	-6%	-29%
Cc1ccc(/C=C2\SC(=S)N(CC3CCCO3)C2=O)o1 (centres undefined)	-6	2%	24µM*	-7%	9%
O=C(Nc1nnc(S(=O)(=O)N2CCCC2)s1)c1ccccc1F	-103*	-9%	-4%	-3%	0%
CN(Cc1nccs1)C(=O)c1ccc2nc(Cc3ccccc3F)oc2c1	-20	-3%	-3%	-7%	-10%
C[N+]1(C)CC[C@@H](OC(=O)[C@@](O)(c2ccccc2)C2CCCC2)C1	.	.	.	.	7%
Cc1cc(=O)oc2c(O)c(O)ccc12	.	?	?	-2%	71µM*!
Cc1ccc(NC(=S)NNC(=S)Nc2ccc(C)cc2C)cc1	1	0%	11µM*	0%	45µM*
CCc1ccccc1N(CC(=O)N/N=C/c1ccc(OC(=O)OC)c(OC)c1)S(C)(=O)=O	4	-9%	24µM*	-6%	-12%
CC(=O)n1c(=O)c2ccccc2c(=O)n1-c1ccccc1	-3	8%	13µM*	0%	?
O=C(NCc1ccccn1)[C@@H]1CCCN1C(=O)[C@@H]1CCCN1C(=O)c1cccc2ccccc12	.	.	-12%	.	.
CCN1C(=O)N[C@@H](CCc2ccccc2)C(C(C)=O)=C1C	.	5%	27µM*	-5%	?
O=C(COC(=O)Cc1ccccc1F)Nc1ccc(Cl)cn1	2	-3%	17µM*	0%	?
COc1cccc2sc(Nc3nnc(-c4ccc(F)cc4)o3)nc12	-1	5.6µM*	-21%	-2%	-8%
COc1cccc2nc3cc(C)c(C)cc3nc12	-12	3.2µM*	17µM*	-8%	22µM*
CN(C)CC(CCC(CN(C)C)C(=O)c1ccccc1)C(=O)c1ccccc1 (centres undefined)	-21	-7%	13µM*	-1%	45µM*
CCCCCn1c(NCc2ccccc2OC)nc2ccccc21	.	.	.	.	-7%
Cc1ccc(OCC(=O)O/N=C(\N)Cc2ccc(Cl)cc2)cc1	-23	7%	2.7µM*	-1%	-22%
O=C(CSCc1ccc(F)cc1)N1CCc2c([nH]c3ccccc23)C1c1ccc(F)cc1 (centres undefined)	.	.	.	.	10%
CCOc1ccc(C2NC(=O)C(C#N)=C(S)N2c2cccc(C)c2)cc1OC (centres undefined)	5	1%	-17%	-5%	79µM*
CCCC(=O)C1=C(c2ccccc2)C(C#N)(C#N)C(C#N)=C1N	0	5%	7.5µM*	-3%	?
SMILES	TSHR antagonist	uPA surface inh	PLK1 PBD inh	TSG101-PTAP inh	VDR inh
Oc1ccc(N=Nc2ccccc2)o1	8	6.3µM*	?	-1%	89µM*
CC(C)(C)C(=O)C[n+]1cccc(C(N)=O)c1	11	0%	30µM*	-7%	-14%
COc1cc(C(=O)C(=O)N2CCN(c3ccc(C)cc3)CC2)cc2ccccc12	.	.	4%	.	.
CCc1nnc(NC(=O)c2ccc(S(C)(=O)=O)cc2)s1	2	4%	9.5µM*	-4%	20µM*
Nc1nc(N2CCN(C/C=C/c3ccccc3)CC2)nc2ccccc12	6	7%	27µM*	1%	1%
Oc1ccccc1C(=S)N1CCN(C(=S)c2ccccc2O)CC1	-8	6%	24µM*	-5%	-23%
Cc1cccc(CNc2ncnc3ccc(-c4ccoc4)cc23)c1	-14	4%	.	.	20µM*!
CCOc1ccc(C(c2c(O)nc(SC)n(C)c2=O)c2c(O)nc(SC)n(C)c2=O)cc1	2	-1%	12µM*	1%	40µM*
CC1=C(CCC(=O)O)c2cc3nc(cc4[nH]c(cc5[nH]c(cc1n2)c(C)c5C(C)O)c(C)c4C(C)O)C(C)=C3CCC(=O)O (centres undefined)	.	.	.	.	18µM*
Cc1ccc(/C=C/C(=O)N2CCN(c3ncccn3)CC2)o1	0	-8%	30µM*	-3%	?
N#Cc1ccccc1S(=O)(=O)N1CCN(c2nc(-c3ccccc3)nc3ccccc23)CC1	.	.	-4%	.	-2%
Cc1cccc(Cn2c(=O)n(CC3CCC(C(=O)N4CCC(C)CC4)CC3)c(=O)c3sccc32)c1 (centres undefined)	.	.	.	.	10%
Cc1ccc(-n2c(C)cc(/C=C3\NC(=O)NC3=O)c2C)c(C)c1	-3	-2%	21µM*	1%	?
Cc1ccc(NC(=O)/C(C#N)=C\c2ccc(-c3ccc(Cl)cc3)o2)c(C)c1	.	.	.	.	-10%
CCOc1ccc(CNS(=O)(=O)c2c(C(=O)N3CCC(C)CC3)c(C)n(C)c2C)cc1OC	.	.	.	.	3%
COc1ccccc1S(=O)(=O)N(C)C[C@H]1Oc2ncc(Br)cc2C(=O)N([C@H](C)CO)C[C@H]1C	.	.	-6%	.	.
COc1ccc(OC)c(C2C(C(=O)c3ccc(C)o3)=C(O)C(=O)N2c2cc(C)on2)c1 (centres undefined)	-7	-7%	24µM*	-5%	?
CNc1n[nH]c(=S)s1	-2	2%	-23%	0%	?
Cc1ccccc1N1CCN(C(=O)c2cc(-c3ccccc3)nc3c2cnn3C(C)C)CC1	.	.	-3%	.	.
COc1ccc(OCc2nc3c4c(-c5ccccc5)c(-c5ccccc5)oc4ncn3n2)cc1	.	.	.	.	-15%
O=C(Cn1nc(Cl)nc1Cl)c1ccc(F)cc1	4	2%	-3%	-2%	6%
N#Cc1cccc(N2[C@@H](Cc3cc4ccccc4n3Cc3ccccc3)COC[C@H]2Cc2ccc3ccccc3c2)c1	.	.	1%	.	.
CCS(=O)(=O)C1=NSC2=NC(=O)/C(=C\c3ccc(OS(=O)(=O)c4ccccc4)c(OC)c3)C(=N)N21	-11	3%	27µM*	-2%	50µM*
Cn1ccnc1C(=O)c1cc(SCC(=O)NCc2ccccc2)nc2ccccc12	19	-10%	21µM*	0%	-7%
Nc1ccc(N2CCCCC2)c2nonc12	21	-11%	-28%	1%	20µM*
